Screening data: PubChem BioAssay, National Center for Advancing Translational Sciences (NCATS)
FEN1 inh: qHTS Assay for the Inhibitors of Human Flap endonuclease 1 (FEN1) | Recombinant FEN1 flap cleavage, fluorescence, 15 min | 0.35% of 390,000 active | P39748 | Potency, µM (highest dose often 114 µM), inactives show at the highest dose activity change, negative = inhibition, hits mostly inhibitors; also: % is scaled to controls: 0 for no effect and ±100 for the full control effect; nearly all actives have a fitted effect of over 65% in size
Target sequence (P39748 whole entry, looked up): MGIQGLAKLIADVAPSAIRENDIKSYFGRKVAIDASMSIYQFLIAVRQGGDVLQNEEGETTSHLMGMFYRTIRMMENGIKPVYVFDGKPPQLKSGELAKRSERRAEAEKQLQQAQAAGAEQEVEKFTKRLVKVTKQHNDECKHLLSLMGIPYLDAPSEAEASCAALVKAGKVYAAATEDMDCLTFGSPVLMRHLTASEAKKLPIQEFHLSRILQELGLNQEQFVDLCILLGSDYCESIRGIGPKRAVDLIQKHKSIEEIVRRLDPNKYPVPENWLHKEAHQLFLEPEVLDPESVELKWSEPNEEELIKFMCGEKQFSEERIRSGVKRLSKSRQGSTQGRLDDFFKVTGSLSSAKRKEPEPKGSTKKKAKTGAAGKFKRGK
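FEN1 at 10 nM preincubated with compounds 15 min at room temperature, then flap DNA substrate added at 50 nM final. Signal read at 0 and 15 min; concentration-response fitted with four-parameter Hill equation.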
WRN helicase inh: qHTS for Inhibitors of WRN Helicase. AID 651768, 2012. 0.46% of 360,000 active. WRN helicase unwinding, fluorescent forked duplex, kinetic. Potency, µM (highest dose often 114 µM), for inactives: at the highest dose activity change, negative = inhibition, most hits filed as inhibitors; also: % is scaled to controls: 0 for no effect and ±100 for the full control effect; nearly all actives have a fitted effect of over 55% in size
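Fluorescence dequenching readout, ex 525 nm/em 598 nm, kinetic mode: forked duplex DNA (100 nM final) with adjacent fluorophore and quencher unwound by WRN (20 nM final) with 2 mM ATP. Compound preincubation 15 min, room temperature.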
POLB inh: qHTS Assay for Inhibitors of DNA Polymerase Beta | Pol beta primer extension/strand displacement, fluorescence kinetic | Potency, µM (highest dose often 114 µM), inactives show at the top dose activity change, negative = inhibition, usual class: inhibitors | 1.3% of 340,000 active; also: % is scaled to controls: 0 for no effect and ±100 for the full control effect
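10 nM enzyme + cpd, 15 min RT; start with substrate 50 nM final; read 0 min and after 10 min RT. Corrected, normalized data; 4-parameter Hill curve fit.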
POLK inh: qHTS for Inhibitors of Polymerase Kappa. 0.53% of 400,000 active. purified Pol kappa, fluorescent DNA synthesis assay, 10 min. Potency, µM (doses to about 107 µM), for inactives: at the highest dose activity, negative = inhibition, actives largely listed as inhibitors. DNA polymerase kappa (Homo sapiens), Q9UBT6. AID 588579, 2011; also: % is scaled to controls: 0 for no effect and ±100 for the full control effect
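Kinetic fluorescence readout at 0 and 10 min followed reaction start with substrate at 50 nM final. Beforehand, enzyme (10 nM Pol kappa) stood 15 min with compound at room temperature; buffer-only wells were negative controls.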
POLH inh: qHTS for Inhibitors of Polymerase Eta | DNA polymerase eta (Homo sapiens), Q9Y253 | recombinant Pol eta, fluorescent DNA replication assay | Potency, µM (highest dose often 114 µM), without a hit: at the top dose activity change, negative = inhibition, hits mostly inhibitors | 1.2% of 390,000 active; also: % is scaled to controls: 0 for no effect and ±100 for the full control effect
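Fluorescent replication assay: 50 nM final substrate added after a 15 min room-temperature compound preincubation with 10 nM enzyme. Signal taken at 0 min and again at 10 min.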
Pol iota inh: qHTS for Inhibitors of Polymerase Iota; DNA polymerase iota (Homo sapiens), Q9UNA4; Pol iota fluorescent replication assay, 10 min; Potency, µM (doses to about 115 µM), for inactives: at the highest dose activity, negative = inhibition, usual class: inhibitors; 1% of 390,000 active
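Pol iota at 10 nM preincubated 15 min with compounds at room temperature; reaction started with fluorescent substrate, 50 nM final. Fluorescence read kinetically at 0 and 10 min; buffer-only wells as negative control.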
The depositor's hits bear a star; u = inconclusive; x = no result shown; ! = a repeat was not active; [ ] = another dose, or the depositor's remark. An excerpt weighted towards active compounds, which were near 2.4% of everything screened. Calls follow the shape of the dose curve; as a rule, active = well fitted curve in the direction sought with a large enough effect; inconclusive = small, poorly fitted or top-dose-only effect, or another doubt; inactive = no such curve, though single readings can be large; an effect the other way counts as inactive or inconclusive. Potency is read from the fitted curve at half-maximal effect.

SMILES	FEN1 inh	WRN helicase inh	POLB inh	POLK inh	POLH inh	Pol iota inh
O=C(NCCO)c1ccc2nc(-c3ccco3)c(-c3ccco3)nc2c1	45µM*	11µM*	50µM*	25µM*	3.5µM*	2.5µM*
COc1cccc2c(N/N=C/c3ccc(O)c(O)c3)cc(C)nc12	-13%	-4%	20µM*	-31%	-9%	u
Cc1nc2c(C(=O)NCCc3ccccc3)c[nH]n2c(=O)c1Cc1ccc(F)cc1Cl	u	x	79µM*	-22%	-30%	u
Clc1ccccc1-c1nnc(SCc2nc(-c3ccccc3)no2)n1-c1ccccc1	1%	x	-11%	-13%	x	3%
Cc1ccc(NC(=O)CN2C(=O)S/C(=C\c3ccc(-c4cccc(C(=O)O)c4C)o3)C2=O)cc1	x	x	100µM*	x	x	x
O=C(Nc1cc(S(=O)(=O)N2CCOCC2)ccc1O)c1ccc(S(=O)(=O)N2CCCCC2)cc1	16%	4%	x	1%	-9%	5%
CCc1cc2cc(C(=O)Nc3ccc(F)cc3)sc2s1	-8%	-8%	56µM*	-5%	u	u
Cc1nc2cnc(Oc3ccccc3)nc2n(Cc2cccs2)c1=O	x	x	x	-1%[60.1 µM]	x	x
CCc1ccc(-n2c(SCC(=O)N3Cc4ccccc4CC3C(=O)O)nnc2-c2ccncc2)cc1 (configuration not stated)	-3%	-7%[11.6 µM]	3%	-8%	22µM*	33%
Cc1cccc(NC(=O)CSc2ccc(-c3ccco3)nn2)c1C	-1%	u	u	u	5%	13µM*
O=C(CCCN1C(=O)S/C(=C/C=C/c2ccccc2)C1=O)Nc1ccc(C(=O)O)cc1	13%	-3%[11.6 µM]	79%	-13%	89µM*	u
O=C(CC1c2ccccc2Oc2ccccc21)Nc1ccccc1F	-5%	-2%	-2%	-3%	-5%	89µM*
CC[C@H](C)[C@H](NC(=O)[C@H](C)NC(=O)[C@H](Cc1cnc[nH]1)NC(=O)[C@@H]1CCCN1C(=O)CNC(=O)[C@H](CC(C)C)NC(=O)[C@H](CC(C)C)NC(=O)[C@H](Cc1ccc(O)cc1)NC(=O)CNC(=O)[C@H](C)NC(=O)[C@H](CO)NC(=O)[C@H](CC(N)=O)NC(=O)[C@H](CC(C)C)NC(=O)[C@@H](NC(=O)[C@H](Cc1c[nH]c2ccccc12)NC(=O)CN)[C@@H](C)O)C(=O)O	x	x	x	19%[60.1 µM]	x	x
CCS(=O)(=O)c1ccc2oc(Nc3cccc(OC)c3)nc2c1	2%	-6%	35µM*	-5%	-12%	-10%
Nc1ccc(C(=O)Nc2ccc(Nc3ccncc3)cc2)cc1	-8%	2%	32µM*	-26%	5%	u
C=CCn1c(SCC(=O)Nc2ccc(C(=O)O)cc2)nc2scc(-c3ccccc3)c2c1=O	1%	-16%	x	-8%	-15%	-18%
CC(C)c1ccc(S(=O)(=O)/N=C2\C=C(NS(=O)(=O)c3ccccc3)C(=O)c3ccccc32)cc1	u	u	u	-20%	79µM*	u
O=C(NCCCCN1CCOCC1)c1cc2ccccc2o1	x	x	x	17%[60.1 µM]	x	x
CC(C)CCn1c(=O)c2sccc2n2c(CCCC(=O)NC3CCC(C)CC3)nnc12 (configuration not stated)	7%	x	8%	-6%	-6%	27%
O=C(O)Cn1cc(/C=N/NC(=O)c2cc3cc(Br)ccc3o2)c2ccccc21	-27%	u	u	-25%	-22%	71µM*
COc1cccc([C@@H]2Nc3ccc(C(=O)O)cc3[C@@H]3C=CC[C@@H]32)c1OC	-15%	x	2%	8%[60.1 µM]	8%	18%
OC[C@H]1O[C@@H](Oc2cc(O)cc(/C=C/c3ccc(O)cc3)c2)[C@H](O)[C@@H](O)[C@@H]1O	x	x	20µM*	x	x	x
COC(=O)c1cc(COc2ccc3c4c(c(=O)oc3c2)CCCC4)c(C)o1	10%	-5%	-1%	-3%	-9%	-12%
O=C(CCC1N=C2c3ccccc3N=C(SCc3cccc(Cl)c3)N2C1=O)NCCc1ccccc1 (configuration not stated)	-18%	x	19%	-7%	-21%	-7%
Cc1ccc(C(=O)c2c(C)oc3c2C(=O)C(=O)c2ccccc2-3)cc1	-23%	-35%	-25%	-4%	45µM*	-45%
SMILES	FEN1 inh	WRN helicase inh	POLB inh	POLK inh	POLH inh	Pol iota inh
COc1cccc(C(=O)Nc2ccccc2-c2nnc(-c3ccc(C(C)(C)C)cc3)o2)c1	21%	x	-14%	-3%	5%	41%
CCOCCCNC(=O)c1cc2c(-c3ccc(OC)c(OC)c3)nn(C)c2s1	u	x	-24%	0%	u	-5%
Nc1c(Br)cc(Br)c2cccnc12	u	x	x	4%	x	8.9µM*
CCCn1c(N)c(N(CCOC)C(=O)c2cc(Cl)nc3ccccc23)c(=O)[nH]c1=O	-2%	0%	x	-6%	-19%	6%
Cc1cccc2c(C(O)c3c[nH]c4c(C)cccc34)c[nH]c12	1%	x	x	-33%	x	-19%
CCS(=O)(=O)N1CCN(Cc2ccccc2OC)CC1	0%	-6%[57.1 µM]	-4%	-14%	-2%	8%
COc1cc(NC(=O)CNC(=O)Cn2c(C)cc3ccccc3c2=O)cc(OC)c1OC	6%	5%	0%	2%	-14%	7%
CC1(C)Cc2nc3sc4c(SCC(=O)NCc5ccco5)ncnc4c3cc2CO1	9%	-24%	u	-10%	22µM*	-16%
Cc1cc2cc3c(=O)[nH]c(=O)cc-3n(CC(O)C(O)C(O)CO)c2cc1C (configuration not stated)	x	56µM*	x	x	u	x
N#Cc1ccc(S(=O)(=O)N2CCN(c3nc(-c4cccs4)nc4ccccc34)CC2)cc1	10%	x	x	1%	x	9%
C=C(CC[C@]12OC(C(=O)O)C(O)(C(=O)O)C(C(=O)O)(O1)C(OC(=O)/C=C/[C@@H](C)C[C@@H](C)CC)C2O)[C@@H](OC(C)=O)[C@H](C)Cc1ccccc1 (some centres not stated)	-1%	x	x	79µM*	x	u
O=C(CN1C(=O)c2ccccc2S1(=O)=O)NCCSCc1ccco1	13%	-10%[57.1 µM]	5%	-25%	-1%	100µM*
O=C(c1cc(-c2cccc(Br)c2)nc2ccccc12)N1CCCC1	-16%	-14%	22µM*	-24%	-17%	u
COc1ccc(N2C(=O)c3ccccc3C2O)cc1 (configuration not stated)	7%	15%	16%	-7%	-13%	-9%
CCOC(=O)c1ccc(S(=O)(=O)N2CCN(c3nc(-c4ccccc4)nc4ccccc34)CC2)cc1	-7%	x	x	-16%	x	7%
